AMA1 RON2 block = disrupts binding of P. falciparum AMA1 to RON2; AlphaScreen AMA1-biotinylated RON2 peptide binding; Potency, µM (titrated, usually from 58.2 µM), for inactives: at the top dose activity change, negative = inhibition, usual class: inhibitors; actives 0.2% (n = 360,000); AID 720542;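 also: potency is read from the fitted curve at half-maximal effect; 0% = vehicle wells and -100% = peptide control; nearly all actives have a fitted effect of over 45% in size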
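AMA1 (3D7) with his tag at 25 nM final met compounds first, then biotinylated RON2 peptide at 25 nM; detection used donor plus acceptor beads, 10 µg/mL apiece, read by AlphaScreen after 30 min at room temperature.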
CHX counter = affects cycloheximide protein synthesis inhibition readout, counter-screen. max response, %. cell reporter, cycloheximide protein synthesis inhibition counterscreen. actives 12% (n = 300,000). AID 2314; in the data active = max response mostly above about 13%, no sharp cut-off; inactive = mostly below about 14%; also: read at 38.3 µM for the half of the compounds with a filed dose; 0% is about no effect
SARS PLpro yeast = SARS-CoV PLP inhibition in yeast; S. cerevisiae expressing SARS-CoV PLpro, growth rescue; Potency, µM (top dose mostly 32.9 µM), without a hit: at the top dose activity, positive = growth rescue, actives largely listed as activators; actives 0.19% (n = 330,000); AID 485353; calls by dose curve; also: potency is read from the fitted curve at half-maximal effect; 0% is about no effect; nearly all actives have a fitted effect of over 55% in size
Shiga inhibitor = blocks Shiga toxin action in Vero cells | AID 2315 | Vero cells, Shiga toxin protein synthesis inhibition reporter | inhibition, % at 38.7 µM | actives 9.2% (n = 290,000); in the data active = inhibition mostly above about 28%, no sharp cut-off; inactive = mostly below about 43%; also: 0% is about no effect
Pf growth 48h = P. falciparum growth inhibition at 48 hours (one generation) | Potency, µM (top dose mostly 28.7 µM), for inactives: at the highest dose activity change, negative = inhibition, usual class: inhibitors | AID 504832 | P. falciparum luciferase growth in erythrocytes, 48 h | actives 5.9% (n = 310,000); also: potency is read from the fitted curve at half-maximal effect; % is scaled to controls: 0 for no effect and ±100 for the full control effect
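Firefly luciferase activity from engineered P. falciparum reports growth; inhibitors lower the luminescent signal. Cultures contained 2% hematocrit erythrocytes at 0.1% final parasitemia.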
Pf growth 96h = P. falciparum growth inhibition at 96 hours; Potency, µM (doses to about 28.7 µM), inactives show at the top dose activity change, negative = inhibition, hits mostly inhibitors; P. falciparum luciferase reporter growth, 96 h; actives 6.9% (n = 320,000); also: potency is read from the fitted curve at half-maximal effect; % is scaled to controls: 0 for no effect and ±100 for the full control effect
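Cell-based qHTS: luciferase-tagged P. falciparum in erythrocytes (2% hematocrit, 0.05% parasitemia final) incubated with compounds for 96 hours, 37 C, 5% CO2; luciferase detection reagent then added and luminescence measured.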
* marks the source's active call; other numbers are inactive results; ? = inconclusive; nt = not tested or not shown; [ ] = another dose, or the depositor's remark. Compounds with a hit are over-represented: about 19% of the library has one in this group of screens. Unless noted, calls follow the shape of the dose curve; as a rule, active = well fitted curve in the direction sought with a large enough effect; inconclusive = small, poorly fitted or top-dose-only effect, or another doubt; inactive = no such curve, though single readings can be large; an effect the other way counts as inactive or inconclusive.

SMILES	AMA1 RON2 block	CHX counter	SARS PLpro yeast	Shiga inhibitor	Pf growth 48h	Pf growth 96h
O=C(O)c1ccc(Cl)c(S(=O)(=O)Nc2cccc(C(=O)Nc3cccc(C(F)(F)F)c3)c2)c1	5%	8	0%	28	7%	10µM*
CC1=C(C(=O)OCc2ccccc2)C(c2ccc(-c3ccccc3)cc2)NC(=O)N1CCCCCC(=O)O (stereo not drawn)	-14%	3	-9%	7	-24%	?
CCC(=O)Nc1cccc(-c2ccc(N3CCCCC3)nn2)c1	15%	12	-4%	22	72%	17%
Cc1cc(Nc2ccc(F)cc2)n2nc(C)nc2n1	-3%	4	-1%	14	nt	?
Cc1ccccc1-n1c(-c2ccc([N+](=O)[O-])cc2)nc2ccccc2c1=O	-6%	-4	-35%	2	-18%	-8%
Cc1sc2ncnc(N3CCC(C(=O)NNC(=O)COc4ccccc4Cl)CC3)c2c1C	87%	nt	-13%	nt	12µM*	?
Cn1/c(=N\NC(=O)C2CCCCC2)sc2ccccc21	-8%	37*	2%	56*	47%	43%
CC(CCc1ccccc1)NC(=O)C(Cc1ccccc1)NC(N)=O (stereo not drawn)	2%	-3	0%	-5	10%	29%
Clc1ccc(-c2csc(-c3ccno3)n2)cc1	17%	23*	0%	31	30%	35%
COc1cc2c(cc1OC)CN(C(=O)Cn1ccccc1=O)CC2	?	-2	2%	12	16%	-21%
Cc1ccc(OCCNC(=O)c2ccc(COc3ccccc3)o2)cc1	-14%	nt	-14%	nt	-6%	-2%
CCS(=O)(=O)NCc1csc(-c2ccccc2)n1	-1%	15*	-5%	10	39%	48%
COc1ccc(NC(=S)Nc2ccc(C)c(Cl)c2)cc1OC	42%	3	-2%	25	2%	-8%
COc1cccc(CNC(=O)CCCc2nnc3n(C)c(=O)c4sccc4n23)c1	-6%	5	-1%	-1	?	-4%
CCCOc1ccc(CC2CCC(=O)NC2=O)cc1 (stereo not drawn)	5%	-4	-33%	-9	-7%	-18%
CC(C)c1ccc(NC(=O)c2ccc(-c3ccnn3C)c3ccoc23)cc1	1%	nt	nt	nt	nt	nt
O=C(COc1ccc(Cl)cc1Cl)Nc1ccc(CN2CCOCC2)cc1	-9%	-1	1%	-2	-5%	2%
O=C(O)c1cccc(N/N=C/c2sc(N3CCOCC3)nc2-c2ccccc2)c1	5%	128*	-2%	176*	?	5.2µM*
O=C(Nc1ccc2nsnc2c1)NC1CCCCC1	28%	50*	-7%	72	nt	28%
COc1ccc(N2CCN(c3ncnc4scc(-c5ccccc5)c34)CC2)cc1	?	-6	-5%	-5	9.3µM*	?
O=C(/C=C/Nc1cccc([N+](=O)[O-])c1)c1cccs1	2%	32*	-14%	89*	nt	152%
CCOC1=CC2=C(C(=O)C(Cl)=CC2=O)[C@@H]2CN(S(=O)(=O)c3ccc(C)cc3)[C@@H](c3ccccc3)[C@H]12	-22%	nt	nt	nt	nt	nt
O=C(Nc1nc2n(n1)C(c1ccc(Cl)cc1)CC(c1ccc(Cl)cc1)N2)c1ccco1 (stereo not drawn)	-8%	-1	3%	-5	10µM*	?
CCC(c1nnnn1CCc1ccccc1)N(Cc1ccco1)Cc1cc2cc(C)cc(C)c2[nH]c1=O (stereo not drawn)	-11%	-2	-2%	-13	12µM*	-19%
COc1ccc(CN2CCN(Cc3cc(=O)oc4cc(C)ccc34)CC2)c(OC)c1OC	-8%	2	-3%	-8	?	9.3µM*
SMILES	AMA1 RON2 block	CHX counter	SARS PLpro yeast	Shiga inhibitor	Pf growth 48h	Pf growth 96h
O=C(NC1CCS(=O)(=O)C1)N1CCCCC1 (stereo not drawn)	13%	-3	0%	-12	nt	4.1µM*
CC(=O)c1cccc(Nc2nc3ccccc3n3cnnc23)c1	-16%	14	-1%	4	?	-4%
NS(=O)(=O)c1ccc(CCNC(=O)c2ccc3ccccc3n2)cc1	6%	34*	-2%	45*	33%	23%
COCCNC(=O)c1ccc2c(c1)C(=O)c1ccccc1-2	-5%	10	-2%	19	nt	?
O=S1(=O)CC(N2CCCC2)CN1Cc1ccccc1 (stereo not drawn)	7%	nt	nt	nt	nt	nt
CCc1n(CC(O)COCC2CC=CCC2)c2ccccc2[n+]1C (stereo not drawn)	-5%	-1	-1%	-9	?	27%
COc1ccc2nc(-c3ccco3)c(-c3ccco3)nc2c1	-13%	54*	4%	56	nt	17%
CCCCCCCC/C=C\CCCCCCCCCCCC(=O)O	nt	4	nt	-7	nt	nt
N#Cc1c(NC(=O)C2CC(c3c(F)cccc3Cl)=NO2)sc2c1CCC2 (stereo not drawn)	15%	23*	10%	36*	-9%	3%
CCC(=O)Nc1ccc(N2CCN(C(=O)c3ccco3)CC2)c(Cl)c1	?	10	-4%	11	-11%	?
COc1cc(/C=N\NC(=O)CC(=O)NCCc2ccccc2)ccc1O	-4%	1	0%	-4	-1%	10µM*
Cc1nnc(SCc2ccc(Cl)c(Cl)c2)s1	34%	14*	-1%	22	32%	-86%
COc1ccc(/C=C/C(=O)Nc2c(C(=O)O)[nH]c3ccccc23)cc1OC	-5%	1	0%	-12	-18%	-2%
Cc1cc(C)c(NS(=O)(=O)c2cccc3cccnc23)c(C)c1	-24%	1	-5%	-7	?	-22%
Cc1ccc(/C(=N/Nc2ncnc3ccccc23)C(=O)O)cc1	75%	80*	-16%	93*	76%	-5%
Nc1nonc1-c1nc2ccccc2n1CC(=O)N/N=C/c1ccc(-c2cccc(C(=O)O)c2)o1	-5%	34*	0%	70*	4%	0%
CC(=O)Nc1cccc(NC(=O)c2cccc3cccnc23)c1	6%	19*	-4%	32	?	20%
O=C1c2ccccc2C(=O)N1c1cccc(-c2csc(Nc3ccc4c(c3)OCO4)n2)c1	nt	20*	15%	71*	18%	10µM*
CCCCCCSc1nsc(NC(=O)CC(C)C)n1	12%	27*	-4%	37*	23%	?
COc1cc(/C=N/NC(=O)CSc2ccccn2)ccc1O	18%	6	-1%	23	-2%	24%
CC(C)CC1(C)NC(=O)N(CC(=O)NC(=O)Nc2ccc3c(c2)OCCO3)C1=O (stereo not drawn)	-1%	58*	-1%	48*	-25%	?
